± gives the standard deviation.
Columns and labels:
Conditions in all cases: modulator concentration 10 µM
[1] = test system: RAW-Dual (murine macrophage reporter line); assay: NF-kB reporter (SEAP) activity fold change vs agonist alone; higher = enhanced NF-kB activity
Procedure, shortened: (§1)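 RAW-Dual murine macrophage reporter cells were seeded at 50 000 per well in 384-well plates and pre-incubated 1 hour at 37 °C with compound pin-transferred to 10 μM final. After 1 hour, a PRR agonist was added and cells incubated overnight. Supernatant NF-κB (SEAP, QUANTI-Blue, 620 nm absorbance) and IRF (Lucia luciferase, QUANTI-Luc, luminescence) signals were divided by the mean agonist-only control on the same plate to give fold change. Two replicate plates were averaged, with errors by propagation.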

[2] = test system: RAW-Dual (murine macrophage reporter line); assay: IRF reporter (Lucia luciferase) activity fold change vs agonist alone; higher = enhanced IRF activity
Procedure, shortened: as §1

[3] = test system: RAW-Dual (murine macrophage reporter line); assay: viability score (confluency relative to resting cells, overnight) (fraction); higher = more viable, active = viable (0.7 or more)
Procedure, shortened: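 RAW-Dual macrophages in 384-well plates were treated overnight with compound at 10 μM final. IncuCyte imaging recorded confluency, and IncuCyte software built two confluency masks across every imaged well. The viability score expresses confluency relative to resting cells and was judged against a cutoff, which a compound met only if both masks exceeded 70% of resting cells.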

[4] = agonist: CpG ODN 1826 0.5 ug/mL

Row | SMILES | NF-kB reporter [1, 4] | NF-kB reporter ([1]; agonist: LPS 0.1 ug/mL) | NF-kB reporter ([1]; agonist: MPLA […]) | IRF reporter ([2]; agonist: 3'3'-cGAMP 10 ug/mL) | IRF reporter ([2]; agonist: LPS 0.1 ug/mL) | IRF reporter ([2]; agonist: MPLA […]) | viability score [3]
1 | Cc1ccc(S(=O)(=O)N2CCC2)cc1 | 1.03 ± 0.11 | 0.756 ± 0.097 | 1.07 ± 0.1 | 1.02 ± 0.047 | 1.37 ± 0.22 | 1.51 ± 0.39 | 1.02 (active)
2 | C=Cc1c(C)c2cc3nc(cc4[nH]c(cc5nc(cc1[nH]2)C(C)=C5CCC(=O)O)c(CCC(=O)OC)c4C)[C@@]1(C)C3=CC=C(C(=O)OC)C1C(=O)OC (some centres undefined) [Prestw-1105] | 0.611 ± 0.075 | 0.869 ± 0.069 | 1.17 ± 0.16 | 0.131 ± 0.018 | 0.642 ± 0.13 | 0.457 ± 0.16 | 0.669 (inactive)
3 | O=S(=O)(NCCOCc1ccccc1)c1ccccc1 | 1.13 ± 0.093 | 1.05 ± 0.076 | 1.04 ± 0.14 | 1.02 ± 0.068 | 1.19 ± 0.18 | 1.27 ± 0.21 | 0.966 (active)
4 | COc1ccc(-c2nc3c4cnn(-c5ccc(C)cc5C)c4ncn3n2)c(O)c1 | 1.03 ± 0.058 | 1.1 ± 0.086 | 0.991 ± 0.11 | 1.05 ± 0.059 | 1.25 ± 0.14 | 1.09 ± 0.27 | 1 (active)
5 | Clc1cccc(C=Nc2ccc(N=Cc3cccc(Cl)c3Cl)cc2)c1Cl | 0.979 ± 0.081 | 1.08 ± 0.07 | 1 ± 0.04 | 0.815 ± 0.059 | 1.05 ± 0.056 | 1.09 ± 0.12 | 1 (active)
6 | O=Cc1cn(CCOc2ccc(Br)cc2)c2ccccc12 | 1.25 ± 0.13 | 1.06 ± 0.054 | 1.59 ± 0.22 | 0.684 ± 0.033 | 0.674 ± 0.043 | 0.67 ± 0.085 | 0.977 (active)
7 | O=C(Nc1nccs1)c1ccc2c(c1)C(=O)N(CC1CCCO1)C2=O (centres undefined) | 1.12 ± 0.11 | 0.919 ± 0.088 | 0.975 ± 0.028 | 0.997 ± 0.037 | 1.04 ± 0.054 | 1.14 ± 0.13 | 0.997 (active)
8 | CC1Cc2ccccc2N1C(=O)c1cc2n(n1)CCCO2 (centres undefined) | 0.962 ± 0.076 | 0.949 ± 0.06 | 1.09 ± 0.12 | 0.903 ± 0.054 | 1.39 ± 0.082 | 1.44 ± 0.15 | 0.985 (active)
9 | CCOc1nccn2c(CNC(=O)c3cccnc3)nnc12 | 0.929 ± 0.098 | 1.05 ± 0.084 | 1.11 ± 0.15 | 1.03 ± 0.064 | 1.02 ± 0.19 | 1 ± 0.4 | 0.988 (active)
10 | COc1ccc2nc(NCCCn3ccnc3)sc2c1 | 0.921 ± 0.07 | 1.02 ± 0.11 | 1.04 ± 0.1 | 0.836 ± 0.034 | 1.15 ± 0.14 | 1.25 ± 0.2 | 0.985 (active)
11 | CCN(CC)c1ccc(C=C(C#N)C#N)c(OC(C)=O)c1 | 1.07 ± 0.064 | 0.895 ± 0.065 | 0.884 ± 0.057 | 0.76 ± 0.034 | 0.995 ± 0.069 | 0.977 ± 0.12 | 1.01 (active)
12 | O=C(Nc1ccc(NS(=O)(=O)c2ccccc2)cc1)c1ccco1 | 1.12 ± 0.14 | 0.922 ± 0.13 | 0.998 ± 0.035 | 0.879 ± 0.14 | 0.818 ± 0.035 | 0.823 ± 0.095 | 1 (active)
13 | CO[C@@]1(NC(=O)CSCC#N)C(=O)N2C(C(=O)[O-])=C(CSc3nnnn3C)CS[C@@H]21 [Prestw-700] | 0.993 ± 0.095 | 1.02 ± 0.088 | 0.927 ± 0.063 | 1 ± 0.033 | 1.47 ± 0.13 | 1.24 ± 0.12 | 0.997 (active)
14 | CC(O)c1cn(-c2cccc(C(F)(F)F)c2)nn1 (centres undefined) | 1.05 ± 0.35 | 1.16 ± 0.072 | 1.04 ± 0.078 | 0.861 ± 0.038 | 1.15 ± 0.12 | 1.23 ± 0.17 | 1 (active)
15 | COc1ccccc1C1C(C(C)=O)=C(O)C(=O)N1CCN(C)C (centres undefined) | 0.967 ± 0.054 | 1.07 ± 0.072 | 0.947 ± 0.057 | 0.958 ± 0.032 | 1.48 ± 0.24 | 1.25 ± 0.12 | 0.988 (active)
16 | CC1C(C#N)=C(N)OC2=C1C(=O)CC(C)(C)C2 (centres undefined) | 1.01 ± 0.083 | 0.965 ± 0.12 | 0.96 ± 0.09 | 0.917 ± 0.072 | 1.28 ± 0.23 | 1.47 ± 0.35 | 1.02 (active)
17 | N=C1NC(=O)C(=Cc2ccc(-c3cccc(Cl)c3)o2)S1 | 0.688 ± 0.091 | 0.695 ± 0.048 | 1.77 ± 0.11 | 1.39 ± 0.11 | 1.17 ± 0.14 | 2.82 ± 0.65 | 0.932 (active)
18 | CN1CC(=O)N2[C@H](c3ccc4c(c3)OCO4)c3[nH]c4ccccc4c3C[C@@H]2C1=O | 0.821 ± 0.2 | 1.05 ± 0.23 | 0.976 ± 0.056 | 0.869 ± 0.026 | 1.01 ± 0.24 | 0.922 ± 0.08 | 0.981 (active)
19 | CC(C)(C)N.CCCC(NC(C)C(=O)N1C(C(=O)O)CC2CCCCC21)C(=O)OCC (centres undefined) | 0.927 ± 0.074 | 0.864 ± 0.15 | 0.947 ± 0.094 | 0.996 ± 0.036 | 1.21 ± 0.16 | 1.3 ± 0.18 | 1.02 (active)
20 | O=C(CC1Sc2ccccc2NC1=O)Nc1ccccc1 (centres undefined) | 0.945 ± 0.084 | 0.877 ± 0.071 | 1.03 ± 0.18 | 0.754 ± 0.11 | 1.32 ± 0.29 | 1.41 ± 0.38 | 1.02 (active)
21 | COc1ccc(CC(N)C(=O)NC2C(CO)OC(n3cnc4c(N(C)C)ncnc43)C2O)cc1.Cl.Cl (centres undefined) | 0.817 ± 0.068 | 0.514 ± 0.044 | 0.936 ± 0.094 | 0.699 ± 0.022 | 1.03 ± 0.13 | 1.3 ± 0.21 | 0.817 (active)
22 | CCCCc1nc2cc(/C=C/C(=O)NO)ccc2n1CCN(CC)CC | 1.6 ± 0.08 | 1.77 ± 0.14 | 2.71 ± 0.12 | 0.0513 ± 0.0098 | 0.266 ± 0.019 | 0.424 ± 0.05 | 0.0718 (inactive)
23 | Cc1cc(-c2ccc(NC(=O)c3ccc([N+](=O)[O-])cc3)c(C)c2)ccc1NC(=O)c1ccc([N+](=O)[O-])cc1 | 0.994 ± 0.067 | 0.988 ± 0.06 | 0.928 ± 0.064 | 0.966 ± 0.057 | 1.26 ± 0.08 | 1.15 ± 0.27 | 0.999 (active)
24 | COc1ccc(N2CCN(C(=O)Cc3csc(NC(=O)Nc4ccccc4OC)n3)CC2)cc1 | 0.911 ± 0.069 | 1.03 ± 0.1 | 0.884 ± 0.036 | 0.784 ± 0.043 | 0.922 ± 0.073 | 0.48 ± 0.042 | 0.983 (active)
25 | O=C1c2ccc(-c3ccc4c(c3)C(=O)N(CCO)C4=O)cc2C(=O)N1CCO | 0.94 ± 0.078 | 1.03 ± 0.063 | 0.912 ± 0.1 | 0.934 ± 0.048 | 1.33 ± 0.09 | 1.24 ± 0.3 | 1 (active)
26 | Cn1nc(CNS(=O)(=O)c2cccc(C(F)(F)F)c2)c2c1CCCC2 | 0.981 ± 0.052 | 0.98 ± 0.092 | 1.21 ± 0.13 | 0.987 ± 0.085 | 1.06 ± 0.15 | 1.05 ± 0.27 | 0.926 (active)
27 | Cc1nnc(C(=O)NC(C)(C)c2nc(C(=O)NCc3ccc(F)cc3)c(O)c(=O)n2C)o1 | 1.08 ± 0.19 | 1.09 ± 0.13 | 0.935 ± 0.056 | 0.878 ± 0.029 | 1.27 ± 0.15 | 0.988 ± 0.076 | 0.992 (active)

From the supplement of paper PMC10646978
